From PubChem BioAssay (NCI)
“And” between values parts separate entries of the source, which are not always exact repeats. Equal values may be shown once. This is part of a sample that, as a whole, favours compounds with a hit. Of some 83,000 tested, about 20% had one in any assay.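 Plates (96-well) were seeded with cells, treated with compound at one concentration, and incubated for 48 hours before percent growth was determined.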 The source made the active and inactive calls. Rule for the calls: active = growth percent below 10; inactive = the rest.

Key:
Experiment in all cases: NCI-60 one-dose screen, 48 h (100 = growth as untreated, 0 = no growth, -100 = all killed)
Settings in all cases: 10 µM unless noted
T-47D breast = tested on: T-47D breast
BT-549 breast = tested on: BT-549 breast
MDA-MB-435 melanoma = tested on: MDA-MB-435 melanoma
MCF7 breast = tested on: MCF7 breast
HCT-116 colon = tested on: HCT-116 colon
HCC-2998 colon = tested on: HCC-2998 colon
KM12 colon = tested on: KM12 colon
SW-620 colon = tested on: SW-620 colon

Row | SMILES | growth (T-47D breast) | growth (BT-549 breast) | growth (MDA-MB-435 melanoma) | growth (MCF7 breast) | growth (HCT-116 colon) | growth (HCC-2998 colon) | growth (KM12 colon) | growth (SW-620 colon)
1 | COC(=O)c1nc(=S)[nH]c(C(=O)OC)c1C(=O)c1ccccc1 | 107% (inactive) | 124% (inactive) | 107% (inactive) | 94.2% (inactive) | 126% (inactive) | 116% (inactive) | 114% (inactive) | 
2 | Cc1cc(-c2ccc(N=Nc3c(C)nn(-c4ccc(S(=O)(=O)O)cc4)c3O)c(C)c2)ccc1N=Nc1ccc(O)c(C(=O)O)c1 | 99.7% (inactive) | 98.5% (inactive) | 110% (inactive) | 94% (inactive) | 99.8% (inactive) | 94% (inactive) | 96.1% (inactive) | 
3 | CCCC(=O)OCC(COC(=O)CCC)OC(=O)CCC | 85.3% (inactive) | 106% (inactive) | 106% (inactive) | 93.9% (inactive) | 98.8% (inactive) | 95.3% (inactive) | 103% (inactive) | 
4 | O=P(O)(O)OC1C(OP(=O)(O)O)C(OP(=O)(O)O)C(OP(=O)(O)O)C(OP(=O)(O)O)C1OP(=O)(O)O.[Cu+2] (stereo not drawn) | 101% (inactive) | 126% (inactive) | 101% (inactive) | 86.8% (inactive) | 96.6% (inactive) | 96.3% (inactive) | 100% (inactive) | 
5 | O=COCCCc1ccccc1 | 92.7% (inactive) | 104% (inactive) | 110% (inactive) | 105% (inactive) | 96.1% (inactive) | 121% (inactive) | 109% (inactive) | 
6 | CN(C)C(=N)N=C(N)N | 90.5% (inactive) and 102% (inactive) | 80.2% (inactive) and 156% (inactive) | 109% (inactive) and 124% (inactive) | 96.7% (inactive) and 146% (inactive) | 108% (inactive) and 98.3% (inactive) | 115% (inactive) | 100% (inactive) and 108% (inactive) | 
7 | CCCCC/C(C)=N\NC(N)=S | 33.6% (inactive) | 96.7% (inactive) | 84.4% (inactive) | 19.6% (inactive) | 11.7% (inactive) | 97.8% (inactive) | 93.5% (inactive) | 
8 | Oc1ccc(O)c(-c2ccccc2)c1 | 47.1% (inactive) | 55.3% (inactive) | 81.8% (inactive) | 39.5% (inactive) | 47.1% (inactive) | 65.6% (inactive) | 40.8% (inactive) | 
9 | CC(C)(C)OC(=O)NCCc1ccc(N)cc1 | 94.8% (inactive) | 98.1% (inactive) | 101% (inactive) | 99.2% (inactive) | 112% (inactive) | 107% (inactive) | 107% (inactive) | 
10 | COC(=O)c1nc(N)nc(C(=O)OC)c1C(=O)c1ccc(F)cc1 | 105% (inactive) | 120% (inactive) | 107% (inactive) | 97.1% (inactive) | 110% (inactive) | 110% (inactive) | 107% (inactive) | 
11 | COCCCNC1=C(C#N)C(=O)NC(c2cccs2)S1 (stereo not drawn) | 89% (inactive) | 96% (inactive) | 95.9% (inactive) |  | 103% (inactive) | 108% (inactive) | 108% (inactive) | 
12 | CCOP(C)(=O)/C(Cc1ccc(OC)c(OC)c1)=N\O (stereo not drawn) | 115% (inactive) | 115% (inactive) | 104% (inactive) | 104% (inactive) | 103% (inactive) | 98.5% (inactive) | 101% (inactive) | 
13 | CC(=O)/C(N=Nc1ccc(S(=O)(=O)c2ccc(N=N/C(C(C)=O)=C(/C)O)cc2)cc1)=C(\C)O | 113% (inactive) |  | 118% (inactive) | 96.1% (inactive) | 93.2% (inactive) | 96.4% (inactive) | 94.8% (inactive) | 99.4% (inactive)
14 | CNc1ccc(Cl)cc1S(=O)(=O)c1ccccc1[N+](=O)[O-] | 85.5% (inactive) and 69.2% (inactive) | 79.5% (inactive) and 86.9% (inactive) | 49.6% (inactive) and 6.48% (active) | 94.3% (inactive) and 89.9% (inactive) | 107% (inactive) and 90.2% (inactive) | 109% (inactive) | 75% (inactive) and 95.3% (inactive) | 
15 | CCc1ccc(OC(=O)CCl)cc1 | 100% (inactive) | 109% (inactive) | 100% (inactive) | 103% (inactive) | 102% (inactive) | 104% (inactive) | 95% (inactive) | 
16 | CCCC(=O)Oc1ccc2ccccc2c1 | 92.2% (inactive) |  | 106% (inactive) | 101% (inactive) | 101% (inactive) | 97.9% (inactive) | 113% (inactive) | 92.1% (inactive)
17 | COc1ccc(/C=C/C(=O)O)cc1OC | 107% (inactive) and 106% (inactive) | 107% (inactive) and 111% (inactive) | 109% (inactive) and 112% (inactive) | 97.9% (inactive) and 102% (inactive) | 99.5% (inactive) and 105% (inactive) | 119% (inactive) and 102% (inactive) | 109% (inactive) | 
18 | CC(=O)Nc1cscc1NC(C)=O | 94.4% (inactive) | 90.3% (inactive) | 89.1% (inactive) | 94.5% (inactive) | 103% (inactive) | 94.1% (inactive) | 106% (inactive) | 
19 | Cc1cnc(N)s1 | 90.2% (inactive) | 100% (inactive) | 104% (inactive) | 95.4% (inactive) | 95.8% (inactive) | 92% (inactive) | 103% (inactive) | 
20 | CC(=O)Oc1cc(C)c(OC(C)=O)c(C)c1C | 82.2% (inactive) | 117% (inactive) | 105% (inactive) | 91.3% (inactive) | 112% (inactive) | 105% (inactive) | 101% (inactive) | 
21 | O=C(O)C(Cc1ccc(OS(=O)(=O)Cc2ccccc2)cc1)NS(=O)(=O)Cc1ccccc1 (stereo not drawn) | 101% (inactive) and 99.9% (inactive) | 104% (inactive) and 106% (inactive) | 98.7% (inactive) and 111% (inactive) | 91.4% (inactive) and 98.4% (inactive) | 105% (inactive) and 109% (inactive) | 115% (inactive) | 101% (inactive) and 106% (inactive) | 
22 | CCOCCC(=O)O | 94.1% (inactive) | 107% (inactive) | 108% (inactive) | 104% (inactive) | 97.3% (inactive) | 123% (inactive) | 117% (inactive) | 
23 | COc1ccc(CCNC(=S)NN)cc1OC | 98.8% (inactive) | 118% (inactive) | 111% (inactive) | 93.9% (inactive) | 84.2% (inactive) | 88.8% (inactive) | 94.2% (inactive) | 
24 | COc1ccc2nccc(Cl)c2c1 | 122% (inactive) | 98.4% (inactive) | 108% (inactive) | 98.5% (inactive) | 103% (inactive) | 115% (inactive) | 92.8% (inactive) | 
25 | N=C(N)N1CCc2ccccc2C1 | 86.2% (inactive) and 101% (inactive) | 84.4% (inactive) and 103% (inactive) | 96% (inactive) and 95.6% (inactive) |  | 94.7% (inactive) and 102% (inactive) | 83.2% (inactive) and 99.2% (inactive) |  | 
26 | c1ccc2c[n+](Cc3ccc4ccccc4n3)ccc2c1 | 62.6% (inactive) | 47.2% (inactive) | 90.3% (inactive) |  | 59.3% (inactive) | 71.7% (inactive) | 76.1% (inactive) | 
27 | COc1ccc(/C=N/Nc2nc3ccccc3s2)cc1 | 86.6% (inactive) | 97.6% (inactive) | 83.3% (inactive) |  | 83.3% (inactive) | 104% (inactive) | 87.6% (inactive) | 
28 | COc1ccc2oc3cc(NCCN(C)C)ccc3c(=O)c2c1 | 80.6% (inactive) and 63.4% (inactive) | 97.2% (inactive) and 93.9% (inactive) | 85.8% (inactive) and 70.8% (inactive) | 84.4% (inactive) and 67.8% (inactive) | 93.9% (inactive) and 54.1% (inactive) | 97.4% (inactive) and 77.1% (inactive) | 90.1% (inactive) and 79.8% (inactive) | 
29 | CN1C2C=CC(=O)C1C1C(=O)N(c3ccccc3)C(=O)C12 (stereo not drawn) | 68.5% (inactive) | 52.9% (inactive) | 80.5% (inactive) | 44.5% (inactive) | 35.9% (inactive) | 113% (inactive) | 56.3% (inactive) | 
